The results in this text go back to PubChem BioAssay AID1018 (Sanford-Burnham Center for Chemical Genomics, 2008).

Out of some 200,000 compounds screened, about 15 (0.007%) were called active. Many of the other results were omitted from the sample, so actives are more common in it than they were. Unmarked numbers belong to inactive results. Rule as the data show it: active = displacement above about 50%; inactive = the rest.

Sequence of E3 ubiquitin-protein ligase XIAP (Homo sapiens) (P98170 whole entry, looked up, the tested form may be a part): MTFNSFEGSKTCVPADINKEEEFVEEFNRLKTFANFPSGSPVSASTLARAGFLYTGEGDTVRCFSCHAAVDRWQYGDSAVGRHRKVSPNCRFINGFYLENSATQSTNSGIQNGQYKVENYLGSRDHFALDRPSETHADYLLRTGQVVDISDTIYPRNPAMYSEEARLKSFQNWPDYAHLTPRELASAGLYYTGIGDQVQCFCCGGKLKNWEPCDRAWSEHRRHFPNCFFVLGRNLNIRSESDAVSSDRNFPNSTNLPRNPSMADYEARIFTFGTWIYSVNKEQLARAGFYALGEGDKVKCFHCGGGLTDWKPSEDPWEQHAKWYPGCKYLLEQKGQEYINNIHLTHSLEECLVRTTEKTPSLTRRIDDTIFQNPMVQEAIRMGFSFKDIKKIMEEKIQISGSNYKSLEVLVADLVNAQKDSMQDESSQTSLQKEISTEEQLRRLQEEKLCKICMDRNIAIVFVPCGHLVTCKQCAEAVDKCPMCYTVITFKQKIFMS

The experiment has as its target E3 ubiquitin-protein ligase XIAP (Homo sapiens) (UniProt P98170). The experiment in a line: XIAP antagonists, biochemical, IAP family, fluorescence polarization (AID 1018). The settings on record: XIAP BIR domain, fluorescence polarization peptide displacement; at 20 µM; stronger effect = higher value.
Turning to `CC(C)(C)C1=C(C#N)C(c2ccncc2)C(C#N)=C(N)O1` (stereo not given), the displacement is -0.4%.
Take `Cc1cc(=O)[nH]c(S/C=C/c2ccccc2)n1`: the displacement is 0.7%.
For the compound `O=C(/C=C/c1ccco1)NCC(=O)N/N=C/c1ccccc1[N+](=O)[O-]`, the displacement is -3.9%.
Then `COc1ccc(CN2C(=O)c3cccnc3C2Nc2ccc(OC)c(Cl)c2)cc1` (stereo not given), with -2%; and `Cc1cc(C(=O)NCc2ccc(C(=O)O)o2)c(C)o1`, with -8.1%.
Turning to `COc1ccc(NC(=O)OCCN2CCN(Cc3ccccc3)CCC2=O)cc1`, the displacement is -8%.
`CC(C)c1ccc(C2NC(=O)NC3=C2CCc2ccccc23)cc1` (stereo not given): the displacement was 52.5% (active).
Regarding `O=C(O)CCCc1nc(-c2ccccc2)no1`, the displacement is -1.3%.
Consider `Cc1ccc(C)c(NC(=S)N(C)CCO)c1`, for which the displacement is -3.7%.
With `N/C(=N\OC(=O)CCC1CCCC1)c1ccc([N+](=O)[O-])cc1`, the displacement was -1.2%.
For the compound `O=C(COc1ccccc1)Nc1ccncc1`, the displacement was -2.7%.
For `Cc1[nH]n(-c2ccc([N+](=O)[O-])cc2)c(=O)c1C=NCCN1CCN(C(=O)c2ccccc2)CC1`, the displacement is -2.6%.
`CSc1nnc(-c2cccs2)n1-c1ccccc1`: the displacement is 0.8%.
Turning to `S=C(Nc1ccc(Cl)cc1)N1CCN(C2CCCCC2)CC1`, the displacement was -3.9%.
`CCCCCC(=O)N1CCN(CCN=CC2=C(O)CC(c3ccc(OC)c(OC)c3)CC2=O)CC1` (stereo not given): the displacement is -3.4%.
As to `Cc1ccc(Cn2nnc3c(=O)[nH]c(C4CCN(S(=O)(=O)c5ccc(C)cc5)CC4)nc32)cc1`, the displacement was -2%.
With `CCN(CC)S(=O)(=O)c1ccc(C)c(NC(=O)COC(=O)CNC(=O)c2ccc(C(C)(C)C)cc2)c1`, the displacement is -10.4%.
Then `CCC(C)NC(=O)Cc1c(OC)ccc2cc(Br)ccc12` (stereo not given), with -4.6%; and `Cc1ccc(S(=O)(=O)N2CCOCC2)cc1NC(=O)COC(=O)c1ccccc1OCc1c(C)noc1C`, with 0.2%; and `O=C(COc1ccc(Cl)cc1[N+](=O)[O-])N/N=C/c1cccs1`, with -10.2%.
Under `Cn1c(=O)[nH]c(=O)c2c1nc(N1CCCCC1)n2CCSc1nc2ccccc2o1` stands -3.9%.
For `O=C(c1ccc2c(=O)n(C3CCCC3)c(=S)[nH]c2c1)N1CCCCCC1`, the displacement was 68.1% (active).
For `O=C(Nc1ccccc1C(F)(F)F)NC1CCCCC1`, the displacement was -2.8%.
Under `CCOC(=O)c1c(C(=O)OCC)c(C)n(N2C(=O)CSC2=S)c1C` stands -39.5%.
On to `COc1ccccc1CCc1nnc(CCC(=O)NCCCOc2cccnc2)o1`, for which the displacement is -4.3%.
With `CCOC(=O)c1ccc(NC(=O)N2CCN(CCc3ccccc3)CC2)cc1`, the displacement was -8.1%.
Turning to `O=C(O)[C@H](Cc1ccccc1)N1Cc2ccccc2C1=O`, the displacement is 2.3%.
As to `CC(=O)NC1C(=O)N(CCc2ccccc2)c2ccccc21` (stereo not given), the displacement is 1.5%.
For the compound `Cc1ccc(-c2[nH]nc3c2C(c2ccccc2OC(=O)N2CCOCC2)C(C#N)=C(N)O3)cc1` (stereo not given), the displacement is 1.4%.
On to `COC(=O)c1cc2n3ccccc3c(C)c(-c3ccccc3)c-2c1C(=O)OC`, for which the displacement was 72.2% (active).
As to `Cc1nc(NCc2ccc3c(c2)OCO3)c2nnn(Cc3ccccc3)c2n1`, the displacement is -8.1%.
Then `O=S(=O)(/C=C/c1ccccc1)N1CCN(c2ccccc2)CC1`, with -3.9%; and `COc1ccccc1NCCC#N`, with -1.4%; and `O=C(CN1CCc2ccccc2C1)Nc1ccc(F)cc1F`, with -0.5%.
On to `CC(C)(C)n1nnnc1C(c1cccnc1)N1CCN(c2cccc(C(F)(F)F)c2)CC1` (stereo not given), for which the displacement is -2.9%.
With `CCC(C(=O)O/N=C(\N)c1ccc(Cl)cc1)c1ccccc1` (stereo not given), the displacement was -3.6%.
As to `O=C(NC1CCCC1)C(c1ccncc1)N(Cc1ccco1)C(=O)c1ccc(-c2ccccc2)[nH]1` (stereo not given), the displacement was -0.5%.
For `CCCCOC(=O)Nc1ccc(OC)cc1S(=O)(=O)N1CCOCC1`, the displacement was 58.7% (active).
For `Cc1c(C(=O)C(=O)NCC2CCCO2)c2ccccc2n1C` (stereo not given), the displacement is -2.9%.
With `C=CCSc1nnc(-c2ccccc2NC(=O)CC)c(=O)[nH]1`, the displacement is -1.1%.
Consider `CCN(c1ccccc1)S(=O)(=O)c1cc(C(=O)Nc2ccccc2Cl)ccc1F`, for which the displacement is -5.8%.
As to `COc1ccccc1N1CCN(C(=O)CCN2C(=O)c3cccc4cccc(c34)C2=O)CC1`, the displacement was -4.4%.
For `O=C(c1ccc(F)cc1)N1CCCCC(Sc2nnnn2-c2ccccc2)C1=O` (stereo not given), the displacement is -21.1%.
As for `CCN1/C(=C/c2ccc3cc(C)ccc3[n+]2C)Sc2ccc3sccc3c21`, the displacement is 72.1% (active).
Take `CCOc1cc(N2CCOCC2)c(OCC)cc1NC(=O)CSc1ncccn1`: the displacement is -8.5%.
As to `CN(C)CCNC(=O)c1ccccc1`, the displacement was -5.4%.
Under `CC1CCN(S(=O)(=O)c2ccc(N/N=C(/C#N)C(N)=O)cc2)CC1` stands -6.4%.
Turning to `Cc1ccc(N=N/C(=C\O)C(=O)c2ccc(Cl)cc2)cc1`, the displacement was -7.5%.
For the compound `N#Cc1nc(COc2ccccc2)oc1N1CCN(Cc2ccccc2)CC1`, the displacement is 0.7%.
As for `CC(=O)Nc1ccc(NC(=O)C(C)c2cccc(C(=O)c3ccccc3)c2)cc1` (stereo not given), the displacement was 2.4%.
In the case of `CC(=O)Nc1cc(C)c(S(C)(=O)=O)c(C)c1`, the displacement was -8.9%.
`Nc1nc(-c2ccco2)nn1S(=O)(=O)c1ccc(Cl)cc1`: the displacement is -2.1%.
`Cc1ccc(NC(=O)COC(=O)c2ccc3c(c2)NC(=O)C2CCCN32)cc1` (stereo not given): the displacement was -1.5%.
Under `CCNS(=O)(=O)c1ccc(Br)c(OC)c1` stands -3.2%; under `COCCN1CCN(c2c3c(nc4cc(-c5cccc(F)c5)nn24)CCC3)CC1`, -10.3%.
Turning to `COc1ccc(N(CC(O)CN2CCCCC2)S(=O)(=O)c2ccc(C)cc2)cc1` (stereo not given), the displacement is -3.7%.
Consider `Cc1ccc(CNC(=O)Cn2cc(C(F)(F)F)ccc2=O)cc1`, for which the displacement was -2.9%.
`c1ccc(Cn2nnc3c(NCc4ccc5c(c4)OCO5)nc(C4CC4)nc32)cc1`: the displacement is -10.8%.
Regarding `CCCc1nc(NCc2ccc3c(c2)OCO3)c2nnn(Cc3ccccc3Cl)c2n1`, the displacement was 51.1% (active).
On to `O=C(Nc1cn(-c2ccccc2)nc1-c1ccc(Cl)cc1)c1ccccc1`, for which the displacement was -8.1%.
With `CCOC(=O)/C=C/S(=O)(=O)c1ccc(NC(C)=O)cc1`, the displacement is -2.6%.
As for `CCN1CCN(C(=S)Nc2cc(S(=O)(=O)N(CC)CC)ccc2C)CC1`, the displacement was -2.7%.
Turning to `Cc1sc(N)c(C#N)c1C`, the displacement was -1.2%.
Regarding `Cc1sc2ncn(-c3ccccc3)c(=O)c2c1C`, the displacement is 4.2%.
Then `CCN1/C(=C/c2ccc3cc(C)ccc3[n+]2CC)Sc2cc(C)ccc21`, with 1.8%.
On to `O=C(c1ccc2c(=O)n(C3CCCC3)c(=S)[nH]c2c1)N1CCN(C2CCCCC2)CC1`, for which the displacement was -21.2%.
Then `CCN1CCCC1CNC(=O)Cn1cccc1C(=O)c1ccccc1` (stereo not given), with -6.4%.
Consider `CC(=O)Nc1ccccc1OCC(=O)NCCc1ccc(Cl)cc1Cl`, for which the displacement was -8.3%.
Take `Cc1ccc2nc(C3CCCN(C(=S)Nc4ccccc4C)C3)[nH]c2c1` (stereo not given): the displacement is -10%.
Turning to `Cc1cc(C(F)(F)F)nn1CC(=O)N(C)c1ccccc1`, the displacement was -1.9%.
Turning to `O=C(O)CCCc1nc(-c2ccc(Cl)cc2)no1`, the displacement was 70.8% (active).
Regarding `CN1CCN(C2CCCCCC2)CC1`, the displacement was -7.6%.
Then `CCOC(=O)c1c(-c2ccccc2)oc2ccc(O)c(CN3CCN(C)CC3)c12`, with -5.2%; and `CCCCCCCCNC(=O)c1cnsn1`, with -0.1%; and `CCOC(=O)N1CCN(c2cc(NCCO)c([N+](=O)[O-])c3nonc23)CC1`, with -2.9%.
Turning to `CCOC(=O)C1(CC2CC2)CCN(Cc2ccc(O)c(Cl)c2)CC1`, the displacement is -4.8%.
In the case of `Cc1cccc(-c2n[nH]c(=S)n2-c2ccccc2)c1[N+](=O)[O-]`, the displacement was -3.7%.
Under `O=C(COC(=O)c1ccc[n+]([O-])c1)Nc1c(Br)cc([N+](=O)[O-])cc1Br` stands -4.5%; under `O=C(NC1CCCc2ccccc21)c1ccc(S(=O)(=O)N2CCOCC2)cc1` (stereo not given), -3.4%.
Regarding `CCc1c(C)nc2c(Br)cccc2c1SCCC#N`, the displacement was -0.5%.
Take `COc1cc(C)c(Cl)c(C)c1S(=O)(=O)NC1CC(C)(C)NC(C)(C)C1`: the displacement is -4.7%.
Under `COc1cc(OC)c(C(=O)NCC(c2cccs2)N(C)C)cc1OC` (stereo not given) stands -4.3%; under `CN(C)c1nc(N)nc(CSc2nnnn2-c2ccccc2)n1`, -5.7%; under `CN(C)CCCOC(=O)COc1ccc(C(C)(C)C)cc1`, -1.4%.
As to `CC(C)(C)n1nnnc1C(c1ccncc1)N(Cc1ccccc1)Cc1ccco1` (stereo not given), the displacement is -4.2%.
Consider `O=C(CNC(=O)c1ccc(N2C(=O)c3ccccc3C2=O)cc1)OCC(=O)c1ccccc1`, for which the displacement was -3.8%.
For `COc1ccc(-c2nc(CC(=O)O)cs2)cc1OC`, the displacement was -0.6%.
As to `Cc1cc(C)c(NC(=S)N(CCN(C)C)Cc2cccs2)c(C)c1`, the displacement was -10.6%.
Take `CCC(/C=N/NC(=O)C(=O)N/N=C/C(CC)CC)CC`: the displacement is -0.2%.
`Cc1ccc(NC(=O)c2cccc(Cl)c2)nc1`: the displacement was -1.6%.
In the case of `CC(=C/c1ccc(C(C)C)cc1)/C=N/NC(=O)c1ccncc1`, the displacement was -6.3%.
Then `S=c1[nH]nc(CN2CCCCC2)n1-c1ccc(Cl)cc1`, with -9.6%; and `O=C(COC(=O)c1cccc(S(=O)(=O)N2CCc3ccccc32)c1)Nc1ccc(Cl)cn1`, with -4.3%; and `CC1CCCN(C(=O)c2ccc3c(=O)n(C4CCCC4)c(=S)[nH]c3c2)C1` (stereo not given), with -8.7%.
With `CCCOC(=O)c1sc2nc3c(cc2c1N)C(=O)CCC3`, the displacement was -6%.
Under `CCOC(=O)N1CCN(c2cc(NCCC(=O)O)c3c4c(onc24)-c2ccccc2C3=O)CC1` stands 67.3% (active); under `O=C(c1cc(COc2ccc(F)cc2F)on1)N1CCSCC1`, -0.5%; under `CC(=O)C(C)Oc1cc(C)cc2oc(=O)c(C)c(C)c12` (stereo not given), -5.9%.
As to `Cc1ccc(NC(=O)c2ccc(Cl)nc2)cc1`, the displacement is -3.5%.
Under `CCNc1ccc2noc3c2c1C(=O)c1ccccc1-3` stands -8.9%.
